Experimental data published in PubChem BioAssay AID1159580 (chemical genetic matrix, 2015).
Several values for one entry are separate records, joined by “and”; a condition that tells them apart may be missing. Identical values can stand only once. The campaign covered roughly 5,500 compounds. About 2,000 (36%) were called active. Another 18% or so got no clear call; they are omitted. No stated cut-off is given here; in the data, active means normalized growth mostly below about 0.91 (no sharp cut-off); inconclusive means no clear call, values can overlap the other calls; inactive means mostly above about 0.92. The list shows a part of the results.

Assay: chemical genetic growth profiling, strain panel (AID 1159580);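 further: tested at 20 µM; growth read once vehicle control cultures reached saturation at 30 °C; 1 = growth at the plate median or of vehicle wells; lower values mean less growth of the strain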
Conditions: S. cerevisiae deletion strains, growth OD

Measured: normalized growth

C1N2CN3CN1CN(C2)C3
inactive: locus YAL013W, strain DEP1, hits give low values 0.975 | locus YAL021C, strain ccr4, hits give low values 0.986 | locus YAL026C, strain drs2, hits give low values 1 | locus YAL030W, strain snc1, hits give low values 0.993 | locus YBL061C, strain skt5, hits give low values 0.991 | locus YBR009C, strain hhf1, hits give low values 1.03 | locus YBR021W, strain FUR4, hits give low values 1.06 | locus YBR023C, strain chs3, hits give low values 0.984 | locus YBR171W, strain sec66, hits give low values 0.991 | locus YBR229C, strain ROT2, hits give low values 0.949 | locus YBR231C, strain swc5, hits give low values 1 | locus YBR279W, strain paf1, hits give low values 0.985 | locus YCL011C, strain gbp2, hits give low values 0.986 | locus YCL016C, strain dcc1, hits give low values 0.961 | locus YCL029C, strain bik1, hits give low values 0.977 | locus YCL061C, strain MRC1, hits give low values 0.987 | locus YCL069W, strain vba3, hits give low values 1 | locus YCR088W, strain abp1, hits give low values 0.982 | locus YDL005C, strain med2, hits give low values 0.999 | locus YDL035C, strain GPR1, hits give low values 0.989 | locus YDL040C, strain nat1, hits give low values 0.996 | locus YDL074C, strain BRE1, hits give low values 0.972 | locus YDL101C, strain DUN1, hits give low values 0.955 | locus YDL134C, strain PPH21, hits give low values 0.983 | locus YDL185W, strain tfp1, hits give low values 0.951 | locus YDL192W, strain arf1, hits give low values 0.972 | locus YDR001C, strain nth1, hits give low values 0.994 | locus YDR069C, strain doa4, hits give low values 1.03 | locus YDR101C, strain arx1, hits give low values 0.977 | locus YDR137W, strain rgp1, hits give low values 0.985 | locus YDR150W, strain NUM1, hits give low values 0.972 | locus YDR159W, strain sac3, hits give low values 1.04 | locus YDR162C, strain NBP2, hits give low values 0.954 | locus YDR195W, strain ref2 1.01 | locus YDR297W, strain sur2, hits give low values 0.986 | locus YDR318W, strain mcm21, hits give low values 0.98 | locus YDR334W, strain swr1, hits give low values 0.974 | locus YDR335W, strain msn5, hits give low values 0.997 | locus YDR388W, hits give low values 0.976 | locus YDR392W, strain spt3, hits give low values 0.923 | locus YDR502C, strain sam2, hits give low values 0.966 | locus YEL003W, strain gim4, hits give low values 1 | locus YEL037C, strain rad23, hits give low values 0.982 | locus YEL061C, strain CIN8 (second series), hits give low values 0.978 | locus YEL061C, strain CIN8, hits give low values 0.983 | locus YER015W, strain faa2, hits give low values 0.988 | locus YER016W, strain bim1, hits give low values 0.999 | locus YER110C, hits give low values 0.975 | locus YER111C, strain swi4, hits give low values 0.978 | locus YER155C, strain BEM2 (second series), hits give low values 0.991 | locus YER155C, strain BEM2, hits give low values 0.982 | locus YER167W, strain BCK2, hits give low values 0.984 | locus YFR010W, strain ubp6, hits give low values 0.988 | locus YGL078C, strain dbp3, hits give low values 0.942 | locus YGL086W, strain mad1, hits give low values 0.991 | locus YGL167C, strain pmr1, hits give low values 0.992 | locus YGL173C, strain kem1, hits give low values 0.994 | locus YGL227W, strain vid30, hits give low values 1 | locus YGL240W, strain doc1, hits give low values 0.999 | locus YGL248W, strain PDE1, hits give low values 0.973 | locus YGL253W, strain hxk2, hits give low values 0.998 | locus YGR078C, strain PAC10, hits give low values 0.973 | locus YGR135W, strain pre9, hits give low values 0.934 | locus YGR229C, strain SMI1, hits give low values 0.966 | locus YGR252W, strain gcn5, hits give low values 1.12 | locus YHR013C, strain ard1, hits give low values 0.95 | locus YHR027C, strain rpn1, hits give low values 0.99 | locus YHR030C, strain SLT2, hits give low values 0.99 and 0.968 | locus YHR079C, strain IRE1 (second series), hits give low values 0.974 | locus YHR079C, strain IRE1, hits give low values 0.929 | locus YHR094C, strain hxt1, hits give low values 0.976 | locus YHR129C, strain ARP1, hits give low values 0.978 | locus YHR142W, strain chs7, hits give low values 0.973 | locus YHR200W, strain rpn10, hits give low values 0.975 | locus YIL066C, strain RNR3, hits give low values 0.984 | locus YIL073C, strain SPO22, hits give low values 0.895 | locus YIL125W, strain kgd1, hits give low values 0.979 | locus YIR030C, strain dcg1, hits give low values 0.976 | locus YJL092W, strain hpr5, hits give low values 0.982 | locus YJL095W, strain BCK1 (second series), hits give low values 0.986 | locus YJL095W, strain BCK1, hits give low values 0.988 and 0.948 | locus YJL115W, strain asf1, hits give low values 0.985 | locus YJL129C, strain trk1, hits give low values 0.979 | locus YJL134W, strain LCB3, hits give low values 0.98 | locus YJL154C, strain vps35, hits give low values 0.991 | locus YJL164C, strain tpk1, hits give low values 0.99 | locus YJL166W, strain qcr8, hits give low values 0.964 | locus YJL168C, strain set2, hits give low values 0.985 | locus YJL187C, strain SWE1 (second series), hits give low values 0.975 | locus YJL187C, strain SWE1, hits give low values 0.988 | locus YJR043C, strain POL32, hits give low values 0.997 | locus YJR066W, strain TOR1, hits give low values 0.987
